# Compounds with a hit are over-represented: about 14% of the library has one in this group of screens.
# Pf growth 48h: P. falciparum growth inhibition at 48 hours (one generation); 5.9% of 310,000 active; Potency, µM (titrated, usually from 28.7 µM), usual class: inhibitors; AID 504832; P. falciparum luciferase growth in erythrocytes, 48 h
#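 First compound was added to culture medium, then infected red cells at 0.1% parasitemia and 2% hematocrit (final). After incubation at 37 C under 5% CO2, luciferase detection reagent was dispensed and light output recorded.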
# Lassa entry inh: inhibitors of Lassa virus binding or cell entry; Lassa virus pseudotype entry inhibition, cell reporter; Potency, µM (doses to about 37.9 µM), hits mostly inhibitors; 1.2% of 300,000 active; calls by dose curve; tested in HEK293 cells; further: nearly all actives have a fitted effect of over 50% in size
# HCV inhibitor: blocks hepatitis C virus. AID 651820. Potency, µM (highest dose often 41.8 µM), actives largely listed as inhibitors. 3.4% of 340,000 active. Huh7.5.1 HCVcc-Cre infection, luciferase reporter, 44 h
#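 Whole-lifecycle infectious HCVcc-Cre system; cells 1,000/well, compound then virus (~0.5 moi) added 4 h after plating, 44 h culture. Luciferase read 15 sec following 15 min substrate incubation, room temp.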
# HCMV antiviral: human cytomegalovirus inhibition; activity change, negative = inhibition, % at 57.5 µM; 4.5% of 410,000 active; AID 1259415; HFF cells, HCMV-luciferase reporter, 72 h; stronger effect = lower value; in the data active means activity change below about -60%; inconclusive means no clear call, values can overlap the other calls; inactive means above about -39%
#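 Inhibition of viral replication was scored as loss of reporter luminescence in HFFs infected with HCMV-luciferase (MOI 1 PFU/cell) for 72 h; compounds tested at 2 doses, normalized to buffer and Salinomycin controls.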
# Pf growth 96h: P. falciparum growth inhibition at 96 hours | P. falciparum luciferase reporter growth, 96 h | Potency, µM (doses to about 28.7 µM), most hits filed as inhibitors | 6.9% of 320,000 active | AID 504834
#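 Luminescence readout: decreased luciferase signal marks inhibited growth of reporter-expressing P. falciparum in infected red cells (2% hematocrit, 0.05% parasitemia final), exposed to compound two generations (96 h, 37 C, 5% CO2).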
# Marburg entry inh: blocks Marburg virus binding to or entry into cells. Potency, µM (top dose mostly 37.8 µM), most hits filed as inhibitors. 1.8% of 300,000 active. Marburg virus pseudotyped entry inhibition, cell reporter; calls by dose curve; tested in HEK293 cells
# Numbers stand for hits; i = inactive; ? = inconclusive; nt = no result shown; [ ] = another dose, or the depositor's remark. Unless noted, the call rests on the fitted dose curve; in most records, active means well fitted inhibition curve with a large enough effect; inconclusive means small, poorly fitted or top-dose-only effect, or another doubt; inactive means no such curve, though single readings can be large or run the other way.
SMILES,Pf growth 48h,Lassa entry inh,HCV inhibitor,HCMV antiviral,Pf growth 96h,Marburg entry inh
COc1ccc(C2c3ccc4ccccc4c3Oc3ncn(CCN(C)C)c(=N)c32)cc1 (stereo not drawn),2.33µM,?,2.82µM,-98.7,?,8.91µM
CCn1nc(C)cc1C(=O)N1CCCC(C(=O)c2ccc3ccccc3c2)C1 (stereo not drawn),i,nt,?,i,i,nt
C=CCn1c(SCCCC)nc(O)cc1=O,i,i,i,i,?,i
NC(=O)N/N=C/c1ccccc1OC(=O)c1cc2ccccc2oc1=O,i,nt,i,i,i,nt
COc1cc(Cn2c3ccc(NC(=O)CCc4ccccc4)cc3c(=O)n2C)ccc1F,nt,nt,nt,i,nt,nt
CCCCN1C(=O)/C(=C2/Sc3ccccc3N2C)S/C1=N\c1ncn[nH]1,7.4µM,nt,i,-78,i,nt
COC(=O)C1=C(C(=O)OC)[C@@H]2N(Cc3ccccc3)c3ccccc3[C@@]23C[C@@H](C(=O)OC)N(C(=O)CC(C)C)C3=N1,4.15µM,nt,?,i,4.65µM,nt
COc1ccc(NC(=O)Cc2nnc(SCC(=O)Nc3ccccc3)n2C)cc1,i,i,i,i,i,i
COc1ccc(CCNC(=O)C(=O)NCc2ccccc2)cc1OC,?,i,?,i,?,i
Cc1ccc(OC(C)C(=O)N2CCc3ccccc32)c([N+](=O)[O-])n1 (stereo not drawn),nt,nt,nt,i,nt,nt
COC(=O)[C@@]1(Cc2ccc(OC)cc2)[C@H]2c3cc(C(=O)N4CCCC4)n(Cc4c(CO)[nH]cc(C)c4=O)c3C[C@H]2CN1C(=O)c1ccccc1,nt,nt,i,i,nt,nt
COc1ccc(-c2nnc3n(CCc4ccccc4)c(=O)c4ccccc4n23)cc1OC,i,i,?,i,12µM,i
CCN(CC)CCN1C(=O)c2oc3ccc(F)cc3c(=O)c2C1c1ccncc1 (stereo not drawn),?,nt,i,i,i,nt
COc1ccc(C(C[N+](=O)[O-])c2c(C)cc3ccccn23)cc1 (stereo not drawn),10.4µM,i,?,i,11.7µM,?
COc1cccc(/C=N/Nc2snc(SC)c2C#N)c1,i,5.62µM,i,i,?,?
C/C(=N\NC(=O)C1CC1)c1cccs1,i,i,i,i,i,i
COc1ccc(C(C)NC(=S)NC2CCCC2)cc1OC (stereo not drawn),1.85µM,i,i,i,?,i
O=c1oc2ccccc2n1Cc1ccccc1Cl,i,nt,i,i,4.7µM,nt
CCOc1ccc(N2C(=O)C(=O)/C(=C(/O)c3ccccc3)C2c2ccccc2[N+](=O)[O-])cc1 (stereo not drawn),i,i,i,-73,?,?
Cc1ccccc1C(=O)Nc1ccc(C(=O)OCc2cc(=O)n3nc(C4CC4)sc3n2)cc1,nt,?,nt,-81,nt,nt
COC(=O)c1ccc(NC(=S)NCCc2cccc(C)c2)cc1,?,i,22µM,i,?,i
COc1ccc(OC)c(NC(=O)C2(C)CCN2Cc2ccc(OC)c3ccccc23)c1 (stereo not drawn),nt,nt,nt,i,nt,nt
COc1ccc(S(=O)(=O)Nc2ccc3c(c2)N(C(C)=O)CCC3)cc1,i,?,?,-61.9,i,i
CCN1CCN(c2oc(-c3ccccc3C)nc2S(=O)(=O)c2ccccc2)CC1,?,i,i,i,9.3µM,?
CCC1CC(C(=O)O)CC(=O)N1 (stereo not drawn),nt,nt,nt,i,nt,nt
SMILES,Pf growth 48h,Lassa entry inh,HCV inhibitor,HCMV antiviral,Pf growth 96h,Marburg entry inh
CCCNC(=O)CN1C(=O)CSc2ccc(S(=O)(=O)N3CCC(C)CC3)cc21,nt,nt,nt,i,nt,i
CCc1ccc(NC(=O)c2cnc(N3CCN(c4ccccn4)CC3)c3ccccc23)cc1,?,?,4.5µM,i,13µM,?
Cc1c(C(=O)NCc2cccnc2)sc2nc(-c3ccc(F)cc3)cn12,i,nt,11µM,i,?,nt
CCOc1ccc(-n2nc(CO)c(C(=O)NCc3cccs3)n2)cc1,nt,?,nt,i,nt,i
O=[N+]([O-])c1cccc2nc3ccccc3c(NCCCn3ccnc3[N+](=O)[O-])c12,nt,?,?,-97,nt,?
CCc1c(C)sc(NC(=O)c2cc(-c3ccc(O)cc3)on2)c1C#N,nt,nt,?,-60.9,i,nt
CSCCC(N=C1NS(=O)(=O)c2ccccc21)C(=O)N1CCCC(C(N)=O)C1 (stereo not drawn),i,i,i,i,i,i
C=C(C)CSc1nc2c(cc1C#N)CCC2,i,i,?,i,15µM,i
O=C(Cc1cccc(NC(=O)C2CCCN(C(=O)CCc3ccccc3)C2)c1)Nc1cccc(C(=O)N2CCCCC2)c1 (stereo not drawn),nt,nt,4.5µM,i,nt,nt
COc1cccc(CCNCc2cccc(C(F)(F)F)c2)c1,i,i,i,i,i[1.15 µM],?
O=C(Cn1cc(S(=O)(=O)c2ccccc2)c(=O)c2cc(Cl)ccc21)Nc1ccc2c(c1)OCO2,nt,i,nt,i,nt,i
Cc1cccc(-n2c(O)c(/C=C/C=Nc3ccccc3)c(=O)[nH]c2=O)c1,i,i,i,i,i,?
CNc1ncnc2c1ncn2[C@H]1CN(CCN2CCOCC2)C[C@@H](CO)O1,nt,nt,nt,i,nt,nt
CC12C=C(C=CCCc3ccco3)C(C)(C1)[C@H](CCc1ccco1)CC2=O (stereo partly drawn),nt,nt,nt,nt,nt,i
O=C(CCN1CCOCC1)Nc1ccc2c(c1)CCC2,i,i,?,i,3.7µM,i
